# Assay results from PubChem BioAssay AID651644 (National Center for Advancing Translational Sciences (NCATS), 2012).
# In all, about 360,000 compounds went through this assay and about 750 (0.21%) were called active. Not shown: some 2% with an inconclusive outcome. Only a selection was taken, and actives are over-represented in it overall. A number with no mark means an inactive call. Calls follow the shape of the dose curve; as a rule, active = well fitted falling curve with a large enough effect; inconclusive = small, poorly fitted or top-dose-only effect; inactive = no such curve, though single readings can be large or run the other way.
# Assay: qHTS Assay for Inhibitors of the HIV-1 protein Vpr; also: nearly all actives have a fitted effect of over 50% in size
# Details: S. pombe RE007 Vpr strain, BacTiter-Glo ATP luminescence, 24 h; series mostly up to 92.2 µM; activity change, negative = less growth: at the top concentration
# Source text: Human immunodeficiency virus type 1 (HIV-1), the causative agent of AIDS, contains a protein called viral protein R (Vpr) that plays an important role in the viral life cycle and the pathogenesis of HIV-1.
# These Vpr specific activities include cytoplasmic-nuclear shuttling, induction of cell cycle G2 arrest and cell killing. The cytoplasmic-nuclear shuttling is believed to participate in nuclear transport of the proviral integration complex (PIC). The cell cycle G2 arrest induced by Vpr is thought to suppress human immune functions by preventing T cell clonal expansion and to provide an optimized cellular environment for maximal levels of viral replication. In addition, Vpr induces apoptosis, which may contribute to the depletion of CD4 T cells in HIV-infected patients. Since the Vpr-specific activities have been linked to such clinical manifestation of AIDS as activation of viral replication, suppression of host immune responses and depletion of CD4+ T-lymphocytes, identification of new molecular probes that can inhibit the Vpr activities could potentially provide a new approach to reduce Vpr-mediated detrimental effects in HIV-infected patients, and thus prolong patient's lives. Currently, there are no anti-Vpr drugs.
# A fission yeast (Schizosaccharomyces pombe) model system for the Vpr studies has been developed which measures HIV-1 Vpr-induced cell death. This assay will be used for to screen the NIH Molecular Libraries Small Molecule Repository (MLSMR) identify small molecule HIV-1 Vpr inhibitors.
# NIH Chemical Genomics Center [NCGC]
# NIH Molecular Libraries Probe Centers Network [MLPCN]
# Assay Submitter (PI): Richard Zhao, University of Maryland
# The fission yeast RE007 strain was used, which carries a single integrated copy of HIV-1 vpr gene in the yeast chromosome. The starting culture was frozen stock 100ul of yeast RE007 in 150ml of *PMG+AL medium, Incubation in 30 degree plus 99% humidity for 18 hours. Next day dispensed 2.5ul of PMG+AL medium in each well to 1536 well white solid plate, then 23nL compound were delivered to each well using a pin tool. Check OD for overnight culture and add cell density at 0.01 for each well, incubation in 30 degree plus 99% humidity for 24 hours. After add 5 ul of *BacTiter/Glo detect reagent to each well at room temperature for 5 minutes then to red out results with Viewlux CCD camera.
# % is scaled to controls: 0 for no effect and ±100 for the full control effect; potency is read from the fitted curve at half-maximal effect.
Structure (SMILES),Potency,"activity change, negative = less growth"
NC(=O)Nc1ccccc1C(=O)NCCc1ccccc1,,-0.111%
COc1cccc2c1CCC(NC(C)=O)C2=O (centres undefined),,8%
O=S(=O)(NCCS(=O)(=O)N1CCN(c2ccccc2)CC1)c1ccc(F)cc1,,-2.52%
O=C(N/C(=C/c1ccc(Cl)cc1)C(=O)N1CCCCC1)c1ccco1,,0.0675%
CC(NC(=O)COC(=O)C1CCN(S(=O)(=O)c2ccccc2C(F)(F)F)CC1)c1ccccc1 (centres undefined),,-18.4%
Cc1ccc(S(=O)(=O)N(CC(=O)Nc2cccnc2)c2ccc(Br)cc2)cc1,,-3.78%
COP1(=O)C[C@@H](O)[C@@H](O)[C@@H](COCc2ccccc2)O1 (some centres undefined),,0.0821%
CCSc1ccccc1C(=O)Nc1ccc2c(c1)OCO2,28.2 µM (active),
CC1CCc2c(sc3nc4n(c(=O)c23)CCS4)C1 (centres undefined),12.6 µM (active),
Cc1c(C(=O)OCC(=O)N(CCC#N)c2ccccc2)oc2c1ccc1ccccc12,,-3.92%
Cc1ccccc1-n1nc(C)c2c1N=C1C(Cl)=CC(Cl)=CN1C2c1ccc(C(=O)O)cc1 (centres undefined),,-12%
CCc1nc2c(OCCOc3ccccc3)cccn2c1N(C=O)Cc1ccc(OC)cc1,,-28.1%
COc1ccc(CN2C(=O)C(CC(=O)NCc3cccc4ccccc34)CC(C(=O)N3CCOCC3)=C2C)cc1 (centres undefined),,-10.7%
CC(Oc1ccc(F)cc1)C(=O)Nc1cc(S(=O)(=O)N2CCOCC2)ccc1N1CCN(C)CC1 (centres undefined),,12.3%
CCOC(=O)c1ccc(N2C(=O)CC(N3CCC(C(=O)OCC)CC3)C2=O)cc1 (centres undefined),12.6 µM (active),
Nc1nonc1-n1nnc(C(=O)N/N=C/c2ccc(Cl)cc2)c1-c1ccc2c(c1)OCO2,,6.44%
O=C(Cn1cc(C(F)(F)F)ccc1=O)Nc1ccc2c(c1)OCCO2,,1.56%
CC(C)C(c1nnnn1C1CCCCC1)N1CCN(C(=O)c2ccco2)CC1 (centres undefined),,-6.16%
CCOc1ccc(NC(=O)c2ccc(NC(=O)C3CCCO3)cc2)cc1 (centres undefined),,2.63%
O=C(Nc1ccc(Br)cn1)c1ccc([N+](=O)[O-])o1,17.8 µM (active),
O=C1CSC(=S)N1/N=C/c1ccc(O)c([N+](=O)[O-])c1,28.2 µM (active),
CCCOc1ccc(NC(=O)CC2C(=O)N(C)C(=S)N2Cc2ccc3c(c2)OCO3)cc1 (centres undefined),,26.4%
COc1ccc(C(=O)NC2CC2)cc1OC1CCN(Cc2ccc(SC)cc2)CC1,,5.43%
CN(C)NC(=O)C(NC(=O)c1ccc(N)cc1)C12CC3CC(CC(C3)C1)C2 (centres undefined),,-5.22%
CCOC(=O)c1sc(C)c2c1NC(C)(c1cccc3ccccc13)NC2=O (centres undefined),,29.2%

Structure (SMILES),Potency,"activity change, negative = less growth"
Cc1cccc(C(=O)N2CCCC(Nc3ccc(C(C)C)cc3)C2)n1 (centres undefined),,-10.3%
CCOc1ccc(NCCC(=O)c2ccc3c(c2)OCO3)cc1,31.6 µM (active),
CCn1cc(C(=O)N[C@@H](C)C(=O)NCCO)c(=O)c2cc3c(cc21)OCO3,,8.19%
CCOC(=O)C(Cc1ccc(N)cc1)N1C(=O)c2ccccc2C1=O (centres undefined),,-18.5%
CN1CCN(C(=O)c2ccccc2NC(=O)COc2ccccc2Cl)CC1,,-2.68%
O=S(=O)(c1ccc2c(c1)OCCO2)N1CCc2ccccc21,,5.48%
COc1ccc(Br)cc1CNCCc1cccc(Cl)c1,,-10.8%
Cc1cc(NC(=O)Cn2nc(C(F)(F)F)c3c2CCCC3)no1,,-1.84%
O=C(CN1CCN(c2ncccn2)CC1)Nc1ccccc1C(F)(F)F,,3.69%
CC1c2nc3ccccc3n2C(CC(=O)NCCCN2CCOCC2)C(=O)N1Cc1ccccc1 (centres undefined),,-6.07%
Cc1cccc(NS(=O)(=O)c2ccc(-c3cnc(C4CC4)o3)cc2)c1,,-3.01%
CC[C@]1(C(=O)OC)[C@H]2C(=O)N(C)C(=O)[C@H]2[C@H]2CN(C)C(=NCc3ccccc3)N21,,-7.99%
O=C1C=CC(=O)N1c1ccc(N2CCCCC2)cc1,2.82 µM (active),
CCOc1ccc(CCNC(=O)COC(=O)c2ccc(F)c(S(=O)(=O)N3CCOCC3)c2)cc1OCC,,15.6%
Cc1ccc(NC(=O)[C@H](Cc2ccccc2)NC(=O)C2CCNCC2)cc1,,13.7%
O=C(NNC1CC(=O)N(c2cccc(Cl)c2)C1=O)c1cccnc1 (centres undefined),,-7.49%
O=C(COc1coc(CN2CCN(c3ccccc3F)CC2)cc1=O)N1CCc2ccccc21,,-5.08%
CC(=O)c1cccc(-n2nnnc2SCC(=O)NNC(=O)C2CCCCC2)c1,,7.04%
CCOc1ccc(C(=O)CCN2CCOCC2)cc1,39.8 µM (active),
Cc1ccc(Cl)c(NC(=O)CN(C)CC(=O)Nc2ccc(F)c(F)c2F)c1Cl,,-12.7%
O=C1NC(=O)N(c2ccccc2)C(=O)/C1=C/c1ccc([N+](=O)[O-])s1,28.2 µM (active),
O=[N+]([O-])c1ncc(Br)cc1Nc1ccccc1,,-26.1%
COC(=O)C1CCN(C(=O)COC(=O)c2cc(S(=O)(=O)N3CCOCC3)ccc2C)CC1,,13.4%
FC(F)(F)C1CCCN(c2nsc3ccccc23)C1 (centres undefined),8.91 µM (active),
